The results in this text go back to PubChem BioAssay (NCI).

Compounds without any hit were thinned out: in the full panel of roughly 83,000, 20% have a hit.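 A percent growth of 40 corresponds to 60% growth inhibition; 0 means no net growth; -100 means all cells died. Active threshold: below 10.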 Values without a mark were called inactive. Calls of active or inactive are those of the source.

Test systems include NCI-H23 lung; NCI-H226 lung; NCI-H322M lung; HOP-62 NSCLC; NCI-H460 lung; HOP-92 NSCLC; NCI-H522 lung; A549/ATCC NSCLC; 786-0 renal; COLO 205 colon; DU-145 prostate; K-562 leukemia; MALME-3M melanoma; MDA-MB-231 breast; SF-268 CNS; SF-295 CNS; SF-539 CNS; UACC-257 melanoma; M14 melanoma.
Common to all, as to experiment: NCI-60 one-dose screen, 48 h (100 = growth as untreated, 0 = no growth, -100 = all killed)
Holding throughout (conditions): 10 µM

Take `Cc1ccc(/C=C/C(=O)c2ccc(NC(=O)CSc3nnc(-c4c[nH]c5ccccc45)n3-c3ccccc3)cc2)cc1`: the growth in the test with NCI-H23 lung is 74.3%; with NCI-H226 lung, 80.7%; in the test with NCI-H322M lung it was 92.8%; in the test on HOP-62 NSCLC, 95.8%; in the test on NCI-H460 lung, 84.6%; with HOP-92 NSCLC it was 92%. Moreover, the growth is 81.7% in the test with NCI-H522 lung; 95.9% with A549/ATCC NSCLC; 109% with 786-0 renal; 102% in the test on COLO 205 colon; 93% in the test on DU-145 prostate; 64.1% in the test with K-562 leukemia. For the same molecule, the growth in the test on MALME-3M melanoma is 93.9%; in the test with MDA-MB-231 breast, 83.7%; in the test with SF-268 CNS it was 82.2%; in the test on SF-295 CNS it was 92.4%; in the test with SF-539 CNS, 7.12% (active); in the test on UACC-257 melanoma, 111%. The growth in the test on M14 melanoma was 82.1%.
For the molecule `O=C(CNc1nc(-c2ccccc2)cs1)Nc1cccc(Cl)c1`, the growth in the test with NCI-H23 lung is 28.4%; in the test on NCI-H226 lung, 44.8%; in the test on NCI-H322M lung, 62.3%; with HOP-62 NSCLC, 46.6%; in the test with NCI-H460 lung, 44.8%; in the test with HOP-92 NSCLC, -5.42% (active). The growth in the test with NCI-H522 lung was 4.23% (active); with A549/ATCC NSCLC, 38.7%; in the test with 786-0 renal it was 54.6%; in the test with COLO 205 colon, 40.3%; in the test on DU-145 prostate, 53.5%; in the test on K-562 leukemia it was 19.6%. The growth in the test with MALME-3M melanoma is 64.1%; in the test with MDA-MB-231 breast, 30.8%; in the test with SF-268 CNS it was 30.6%; with SF-295 CNS it was 22.4%; in the test on SF-539 CNS, 42.3%; with UACC-257 melanoma it was 62.9%. In addition, in the test with M14 melanoma, the growth was 34%.
Take `CN1CCN(c2ccc(C(=O)/C=C/c3ccc(OC(F)F)cc3)cc2)CC1`: the growth with NCI-H23 lung was 27.8%; with NCI-H226 lung it was 27.7%; in the test on NCI-H322M lung, 70.6%; with HOP-62 NSCLC, 95.6%; in the test with NCI-H460 lung it was 49.2%; in the test on HOP-92 NSCLC, 61.6%. In addition, the growth with NCI-H522 lung was 83.5%; in the test on A549/ATCC NSCLC it was 40.2%; in the test with 786-0 renal, 61.6%; in the test on COLO 205 colon it was 34.8%; with DU-145 prostate, 57.8%; with K-562 leukemia, 6.23% (active). In addition, the growth was 84.1% in the test with MALME-3M melanoma; 41.5% in the test on MDA-MB-231 breast; 81% in the test with SF-268 CNS; 47.4% in the test with SF-295 CNS; -39.8% (active) with SF-539 CNS; 68.7% in the test on UACC-257 melanoma. Moreover, in the test with M14 melanoma, the growth was 31.6%.
`O=C(CNc1nc(-c2ccccc2)cs1)Nc1ccc([N+](=O)[O-])cc1`: the growth was -6.85% (active) with NCI-H23 lung; 29.4% with NCI-H226 lung; 6.59% (active) in the test with NCI-H322M lung; 33.3% in the test on HOP-62 NSCLC; 35% in the test on NCI-H460 lung; 42.8% in the test on HOP-92 NSCLC. For the same molecule, the growth with NCI-H522 lung was -74.6% (active); in the test with A549/ATCC NSCLC, 42.8%; in the test on 786-0 renal, 16%; in the test on COLO 205 colon, -83.3% (active); in the test on DU-145 prostate, 45.2%; in the test on K-562 leukemia it was 9.52% (active). Besides, the growth with MALME-3M melanoma was -66.6% (active); in the test on MDA-MB-231 breast it was -13.4% (active); in the test on SF-268 CNS, 38.4%; in the test on SF-295 CNS, 26%; in the test on SF-539 CNS, -28.2% (active); in the test on UACC-257 melanoma, 39.5%. Besides, the growth in the test on M14 melanoma is 30.2%.
Take `CC(=O)C1=C(C)NC(SCC(=O)Nc2ccc(S(=O)(=O)Nc3cc(C)on3)cc2)=NC1c1ccccc1` (configuration not stated): the growth is 102% with NCI-H23 lung; 117% in the test on NCI-H226 lung; 102% with NCI-H322M lung; 105% in the test with HOP-62 NSCLC; 98.3% in the test with NCI-H460 lung; 132% in the test with HOP-92 NSCLC. The growth in the test on NCI-H522 lung is 100%; in the test on A549/ATCC NSCLC, 99.1%; in the test with 786-0 renal it was 102%; in the test on COLO 205 colon, 122%; in the test with DU-145 prostate, 109%; with K-562 leukemia, 104%. Moreover, the growth with MALME-3M melanoma was 100%; with MDA-MB-231 breast, 110%; with SF-268 CNS, 107%; with SF-295 CNS it was 106%; in the test on SF-539 CNS, 101%; with UACC-257 melanoma, 103%. In addition, the growth in the test on M14 melanoma is 108%.
`CN(C(=O)c1ccc(C(C)(C)C)cc1)c1sc2c(c1C#N)CCC(=O)C2`: the growth was -29.1% (active) in the test on NCI-H23 lung; 62.6% with NCI-H226 lung; 88.4% in the test with NCI-H322M lung; 34.6% with HOP-62 NSCLC; 35.6% in the test on NCI-H460 lung; 21.9% in the test with HOP-92 NSCLC. Besides, the growth in the test on NCI-H522 lung was -45.8% (active); with A549/ATCC NSCLC, 91.5%; in the test with 786-0 renal, 50.3%; in the test with COLO 205 colon, 80.7%; in the test with DU-145 prostate it was 80.7%; with K-562 leukemia, 11.7%. For the same molecule, the growth is -6.14% (active) with MALME-3M melanoma; -74.4% (active) in the test on MDA-MB-231 breast; 18.5% in the test on SF-268 CNS; -0.987% (active) with SF-295 CNS; -86.1% (active) with SF-539 CNS; 97% in the test on UACC-257 melanoma. Moreover, in the test on M14 melanoma, the growth was 19.3%.
As to `COc1cc(/C=C/C(=O)c2ccc(F)cc2)ccc1Oc1nc(Nc2ccc(F)cc2)nc(N(C)C)n1`, the growth in the test with NCI-H23 lung was 66.8%; with NCI-H226 lung, 53.7%; in the test with NCI-H322M lung it was 79.1%; with HOP-62 NSCLC it was 93.5%; in the test on NCI-H460 lung, 69.6%; in the test with HOP-92 NSCLC, 65.6%. Further, the growth with NCI-H522 lung is 62.3%; in the test with A549/ATCC NSCLC, 74.1%; with 786-0 renal it was 71%; in the test on COLO 205 colon, 118%; in the test with DU-145 prostate, 78.4%; with K-562 leukemia, 25.7%. Also, the growth with MALME-3M melanoma was 84.4%; in the test with MDA-MB-231 breast, 59.4%; in the test with SF-268 CNS it was 54.8%; in the test on SF-295 CNS, 53.1%; in the test with SF-539 CNS, 77.5%; in the test on UACC-257 melanoma, 47.7%. Moreover, the growth in the test with M14 melanoma is 68.6%.
With `COc1cc(/C=C/C(=O)c2ccc(NC(=O)CN3C(=O)NC(C)(c4ccccc4)C3=O)cc2)cc(OC)c1OC` (configuration not stated), the growth was 15.6% in the test on NCI-H23 lung; 1.44% (active) with NCI-H226 lung; 56.5% in the test on NCI-H322M lung; 33.3% with HOP-62 NSCLC; 2.48% (active) with NCI-H460 lung; 85% in the test with HOP-92 NSCLC. The growth was 32.8% in the test with NCI-H522 lung; 18.5% with A549/ATCC NSCLC; 27.5% with 786-0 renal; 11.9% in the test with COLO 205 colon; 12.4% in the test on DU-145 prostate; 16% in the test on K-562 leukemia. The growth is 69.5% with MALME-3M melanoma; 26.5% in the test with MDA-MB-231 breast; 23% in the test with SF-268 CNS; 46.7% in the test on SF-295 CNS; -50.4% (active) in the test on SF-539 CNS; 52.6% in the test on UACC-257 melanoma. In addition, the growth with M14 melanoma is 46.8%.
